For orientation: inhibition means the change of the read-out against control, counted positive when it falls.

Structures are written as SMILES. In all, about 350,000 compounds went through this assay and about 2,300 (0.66%) were called active.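 Rule for the calls: active = mean inhibition of at least 50% after viability correction, with every replicate also passing that limit; inconclusive = mean reaches 50% but only one of two replicates passes; inactive = the rest.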 Shown is part of a subset that was picked to be rich in actives.

The assay in a line: EWS/Fli-driven NR0B1 reporter inhibitors, primary screen, A673 cells, NR0B1 luciferase, luminescence, MLPCN library (AID 651661).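 Note: firefly luciferase signal divided by Alamar Blue viability fluorescence both relative to DMSO.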 The conditions noted are these: viability-normalised, at 12.6 µM, active compounds read high.
For `CCOc1ccc(C(=O)Nc2ccc(CN3CCOCC3)cc2)cc1Cl`, the inhibition is -7.97% (inactive).

As for `COc1ccc2c3c(n(C)c2c1)[C@@H](CO)N(CC1CC1)CC31CN(C(=O)Nc2c(C)noc2C)C1`, the inhibition was -1.03% (inactive).

Take `COc1ccc(OC)c(Cc2nnc(CCC(=O)NC3CCCC3)o2)c1`: the inhibition was -17.8% (inactive).

As to `COc1cc(Cn2c3ccc(NC(=O)CC(C)c4ccccc4)cc3c(=O)n2C)ccc1F` (configuration not stated), the inhibition was 11% (inactive).

As for `CS(=O)(=O)N1CCN(C(=O)c2cc3ccccc3oc2=O)CC1`, the inhibition is -13.4% (inactive).

Consider `C[C@H](CO)N1C[C@H](C)[C@@H](CN(C)Cc2ccc(-c3ccccc3)cc2)Oc2ccc(NC(=O)CCC(F)(F)F)cc2CC1=O`, for which the inhibition is 72.1% (active).

On to `COc1ccc(CN(C)C[C@@H]2OCCCC[C@@H](C)Oc3ccc(NC(=O)Nc4ccc(C(F)(F)F)cc4)cc3C(=O)N([C@H](C)CO)C[C@H]2C)cc1`, for which the inhibition is 53.9% (active).

On to `COc1ccc(NC(=O)CCCC(=O)c2ccccc2)cc1`, for which the inhibition was 10.3% (inactive).

Turning to `C[C@H](CO)N1C[C@H](C)[C@@H](CN(C)CC2CC2)Oc2ccc(NS(=O)(=O)c3cn(C)cn3)cc2CC1=O`, the inhibition was -13.9% (inactive).

For the compound `COc1ccccc1-n1ccnc1SCC(=O)NC(C)(C)C`, the inhibition is 0.699% (inactive).

In the case of `CO[C@@H](CN(C)C(=O)Nc1ccc(F)cc1)[C@H](C)CN(Cc1ccccc1Cl)[C@@H](C)CO`, the inhibition was 2.29% (inactive).

In the case of `C(=N\Nc1ccc2ccccc2n1)/c1ccc2c(c1)OCO2`, the inhibition was 59.1% (active).

Regarding `C[C@@H]1CCCCO[C@H](CN(C)CC2CCCCC2)[C@H](C)CN([C@H](C)CO)C(=O)c2cc(NS(=O)(=O)c3ccc(F)cc3)ccc2O1`, the inhibition was 24.8% (inactive).

Turning to `C[C@H](O)C#Cc1ccc2c(c1)O[C@@H](CN(C)CC1CCCC1)[C@H](C)CN([C@@H](C)CO)S2(=O)=O`, the inhibition is -1.43% (inactive).

As for `CC(C)CN(C[C@@H]1N[C@@H](CO)[C@H]1c1ccccc1)C(=O)CN(C)C`, the inhibition was 4.89% (inactive).

For `Cc1nnc(NC(=O)C(c2ccccc2)c2ccccc2)s1`, the inhibition was 11.8% (inactive).

For `COc1cccc(-c2ccc([C@H]3[C@H]4CN(C(=O)NC(C)C)CC(=O)N4[C@H]3CO)cc2)c1`, the inhibition was 1.6% (inactive).

Turning to `CC(=O)Nc1ccc(S(=O)(=O)Nc2ccc(-c3ccc4nnc(C)n4n3)cc2)cc1`, the inhibition was 18.6% (inactive).

As for `CCCn1nc(C(=O)Nc2ccc3nc(C)sc3c2)c2ccccc2c1=O`, the inhibition is -12% (inactive).

With `N#C[C@@H]1[C@H](c2ccc(-c3cccnc3)cc2)[C@H](CO)N1C(=O)C1CC1`, the inhibition was -1.35% (inactive).

Consider `CO[C@H]1CN(C)C(=O)c2ccc(NC(=O)NC(C)C)cc2OC[C@@H](C)N(C(=O)CN(C)C)C[C@H]1C`, for which the inhibition was 8.16% (inactive).

Regarding `C[C@@H]1CN([C@@H](C)CO)C(=O)c2cc(-c3ccncc3)cnc2O[C@@H]1CN(C)C(=O)C1CCCCC1`, the inhibition is -4.18% (inactive).

On to `Cc1cccc(CNS(=O)(=O)c2ccc(-c3cnc(C4CC4)o3)cc2)c1`, for which the inhibition was -1.32% (inactive).

In the case of `COc1ccc(-c2cnc3c(c2)C(=O)N([C@@H](C)CO)C[C@H](C)[C@@H](CN(C)C(=O)C2CC2)O3)cc1`, the inhibition is -4.94% (inactive).

On to `Cc1ccc(-c2cn3cc(C)ccc3n2)cc1`, for which the inhibition was 66.7% (active).

Take `C[C@H](CO)N1C[C@H](C)[C@H](CN(C)CC2CCCCC2)OCCCC[C@H](C)Oc2ccc(NS(=O)(=O)c3ccc(F)cc3)cc2C1=O`: the inhibition is -7.04% (inactive).

As to `CCC(=O)Nc1ccc(Nc2nc(Cl)nc(Nc3ccc(NC(=O)CC)cc3)n2)cc1`, the inhibition is 7.36% (inactive).

For `COc1ccc2c3c(n(C)c2c1)[C@@H](CO)N(CC1CC1)CC31CCN(C(=O)c2ccc3c(c2)OCO3)CC1`, the inhibition is 17.4% (inactive).

Take `COc1cc(SC)ccc1C(=O)Nc1nc(C)cs1`: the inhibition was 76.2% (active).

Consider `CNC[C@H]1Oc2cc(C#CC3CCCC3)ccc2S(=O)(=O)N([C@H](C)CO)C[C@@H]1C`, for which the inhibition is 3.9% (inactive).

Consider `COc1cccc(-c2ccc3c(c2)[C@@H]2[C@@H](CCN2C(=O)CN2CCOCC2)[C@H](CO)N3)c1`, for which the inhibition is -6.11% (inactive).

For the compound `C[C@@H]1CCCCO[C@@H](CN(C)Cc2ccc(C(F)(F)F)cc2)[C@@H](C)CN([C@H](C)CO)C(=O)c2cc(NC(=O)Nc3ccccc3)ccc2O1`, the inhibition was -6.47% (inactive).

For `C[C@@H]1CN([C@@H](C)CO)C(=O)c2cc(NS(=O)(=O)c3ccccc3)ccc2O[C@@H]1CN(C)Cc1ccc(C(=O)Nc2ccccc2N)cc1`, the inhibition was 57.5% (active).

With `Oc1c(Cl)cc(Cl)c(Cl)c1Cc1c(O)c(Cl)cc(Cl)c1Cl`, the inhibition was 50.1% (active).

Turning to `C=C(C)C(=O)O[C@H]1C/C(C)=C\C(=O)/C=C(\C)[C@H](O)[C@@H]2OC(=O)C(=C)[C@@H]21`, the inhibition is 74% (active).

As to `CNC[C@H]1OCCCC[C@@H](C)Oc2ccc(NC(=O)Nc3ccc(C(F)(F)F)cc3)cc2C(=O)N([C@H](C)CO)C[C@H]1C`, the inhibition was -7.97% (inactive).

Turning to `COc1ccc(NC(=O)N[C@@H]2C=C[C@H](CC(=O)NC3CCC3)O[C@@H]2CO)cc1`, the inhibition was 3.89% (inactive).

For the compound `COc1ccc(CNS(=O)(=O)c2cc(-c3cc(C)no3)ccc2C(C)C)cc1`, the inhibition is 55.5% (active).

Regarding `CNC[C@H]1Oc2ccc(N(C)C)cc2CC(=O)N([C@@H](C)CO)C[C@@H]1C`, the inhibition was 14.1% (inactive).

Consider `Cc1ccc(S(=O)(=O)Nc2ccc3c(c2)C(=O)N([C@H](C)CO)C[C@H](C)[C@H](CN(C)Cc2ccc(C(=O)Nc4ccccc4N)cc2)OCCCC[C@@H](C)O3)cc1`, for which the inhibition is 8.6% (inactive).

With `COc1cccc(NC(=O)N2CC[C@@H]3[C@@H](CO)N(C)c4ccc(-c5cccc(F)c5)cc4[C@@H]32)c1`, the inhibition was -0.284% (inactive).

On to `C[C@@H]1CCCCO[C@@H](CN(C)C(=O)c2ccccc2)[C@H](C)CN([C@@H](C)CO)C(=O)c2cc(NS(=O)(=O)c3cn(C)cn3)ccc2O1`, for which the inhibition is -5.15% (inactive).

On to `CCOc1cc(/C=C(/C#N)c2ccc(Cl)cc2)cc(Cl)c1OCC(=O)O`, for which the inhibition was 67.4% (active).

As for `O=C(Nc1ccncc1)c1cc(-c2ccccn2)nc2ccc(Br)cc12`, the inhibition was 17% (inactive).

With `CCN(CC)CCNC(=O)c1ccc(NC(=O)c2cc(-c3ccncc3)nc3ccccc23)cc1`, the inhibition was 8.49% (inactive).

For the compound `CC(=O)Nc1ccc(S(=O)(=O)Nc2ccc(N3CCCCC3)cc2)cc1`, the inhibition is 63.2% (active).

With `Cc1ccc(CS(=O)(=O)c2ncc(Cl)c(C(=O)Nc3nnc(C)s3)n2)cc1`, the inhibition was 67.7% (active).

Regarding `CC(C)OC(=O)N(C)C[C@@H]1OCc2ccccc2-c2c(n(C)c3ccccc23)C(=O)N([C@H](C)CO)C[C@H]1C`, the inhibition is 8.3% (inactive).

As for `CC(C)c1cc(C(=O)NC2CCCCCC2)c2ccccc2n1`, the inhibition is -3.93% (inactive).

On to `CC1(C(=O)NCc2ccc(F)c(F)c2)Cc2c(-c3ccc4c(c3)OCO4)ccnc2O1` (configuration not stated), for which the inhibition was 60.1% (active).

As for `C[C@H]1CCCCO[C@H](CN(C)C(=O)CCC(F)(F)F)[C@@H](C)CN([C@@H](C)CO)C(=O)c2cc(NC(=O)Cc3ccccc3)ccc2O1`, the inhibition is 6.65% (inactive).

`COc1ccccc1S(=O)(=O)N[C@@H]1CC[C@H](CCn2cc(C3CCCC3)nn2)O[C@H]1CO`: the inhibition is -6.51% (inactive).

Take `CCCCCCCCn1c2c(c(=N)c3c1CCC3)CCCC2`: the inhibition is 55.8% (active).

As to `CCCNC(=O)c1c(Cl)cnn1-c1ccc(C)cc1`, the inhibition is -130% (inactive).

For `O=C(CC1CC1)N1[C@@H]2CN(S(=O)(=O)c3ccc(F)cc3)c3ccccc3[C@@H]2[C@@H]1CO`, the inhibition was 2.01% (inactive).

Regarding `CC(NC(=S)Nc1ccc(OC(F)F)cc1)c1ccc(F)cc1` (configuration not stated), the inhibition was 0.035% (inactive).

Regarding `NC1=CC(=O)C(=O)c2cccnc21`, the inhibition is 57.3% (active).

In the case of `COc1ccc2c3c(n(C)c2c1)[C@@H](CO)N(C(=O)c1ccccn1)CC31CN(C)C1`, the inhibition is 2.95% (inactive).

Take `CN(c1ccc2nc3ccccc3c(=O)n2n1)C1CCCCC1`: the inhibition is 84.9% (active).

Regarding `Cc1cc(C(=O)Nc2ccc3c(c2)C(=O)N(C)[C@@H]2CC[C@@H](CC(=O)NC4CCCC4)O[C@@H]2CO3)no1`, the inhibition is 4.52% (inactive).

On to `COc1cnc(-c2ccccn2)nc1Oc1ccc(C(C)(C)C)cc1`, for which the inhibition was 18.9% (inactive).

Turning to `COc1ccc(C#Cc2ccc3c(c2)[C@]2(C(=O)N3)[C@H](c3ccccc3OCCO)N3[C@H](c4ccccc4)[C@H](c4ccccc4)OC(=O)[C@H]3[C@@H]2C(=O)N2CCCCCCC2)cc1`, the inhibition was 7.03% (inactive).

`COCC(=O)Nc1ccc2c(c1)OC[C@H](C)NC[C@H](C)[C@H](OC)CN(C)C2=O`: the inhibition is -2.88% (inactive).

`CO[C@@H]1CN(C)C(=O)c2cc(NC(=O)Nc3ccccc3F)ccc2OC[C@H](C)NC[C@H]1C`: the inhibition is -10.4% (inactive).

For `CC(C)C#Cc1ccc([C@H]2[C@@H](CO)N3CCCCN(C(=O)Nc4ccccc4)C[C@H]23)cc1`, the inhibition was 1.61% (inactive).

Consider `COc1ccc(CN(C)C[C@@H]2OCCCC[C@@H](C)Oc3ccc(NS(=O)(=O)c4ccc(C)cc4)cc3C(=O)N([C@@H](C)CO)C[C@H]2C)cc1`, for which the inhibition was -18.8% (inactive).

Take `Cc1nc2ccccc2n1CC(=O)N/N=C/c1cccs1`: the inhibition was 3.45% (inactive).

For the compound `CCNC(=O)Nc1ccc2c(c1)C(=O)N(C)[C@@H]1CC[C@@H](CC(=O)NC3CCCCC3)O[C@H]1CO2`, the inhibition is 6.61% (inactive).

For the compound `CC(CN1CCOCC1)OC(=O)c1ccc(Cl)cc1Cl` (configuration not stated), the inhibition is -6.54% (inactive).

Take `CCC(=O)N(C)C[C@H]1Oc2cc(C#CCOC)ccc2S(=O)(=O)N([C@H](C)CO)C[C@H]1C`: the inhibition is -9.57% (inactive).

Regarding `Cc1ccc(S(=O)(=O)Nc2ccc3c(c2)C(=O)N([C@@H](C)CO)C[C@@H](C)[C@@H](CN(C)Cc2ccc(C(=O)Nc4ccccc4N)cc2)O3)cc1`, the inhibition was 51.7% (active).

For the compound `CCNC(=O)Nc1ccc2c(c1)C(=O)N(C)[C@H]1CC[C@@H](CC(=O)N[C@H](C)c3ccccc3)O[C@@H]1CO2`, the inhibition is 0.627% (inactive).
